Results on 40 molecules are retold here after PubChem BioAssay (NCI).

The structures appear in SMILES notation. The panel holds about 83,000 compounds, 20% with a hit somewhere; the sample as a whole holds those more often.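 Note: values are percent growth. 100 is the growth of untreated cells, values between 100 and 0 indicate rising inhibition; between -100 and 0 indicates cell death.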 Activity calls are given as the source filed them.

The test has as its system UO-31 renal. The test is described as follows: NCI-60 one-dose screen, 48 h (100 = growth as untreated, 0 = no growth, -100 = all killed). The note with it: 10 µM unless noted. The method, then: Growth inhibition of the UO-31 human tumor cell line is measured as a screen for anti-cancer activity. Cells are grown in 96 well plates and exposed to the test compound for 48 hours. Compounds are tested at a single concentration, which is 10^-5 M for most compounds. The reported endpoint is percent growth (GI% or GIPRCNT), where numbers from 0 - 100% represent growth inhibition, and numbers from -100% - 0 represent cell death. For example, a value of 40 represents 60% growth inhibition. A value of 0 means no net growth occurred over the course of the experiment. A value of -40 indicates 40% of cells at the beginning of the experiment died by the end of the experiment. A value of -100 means all cells are dead at the end of the experiment.
NCI-60 Human Tumor Cell Lines Screen was performed using the standard one-dose NCI protocol, which is described in more detail at https://dtp.cancer.gov/discovery_development/nci-60/default.htm.
Compounds with GIPRCNT values below 10 were considered active. Activity score was based on GIPRCNT using the following formula: […]
Score is 0 for GIPRCNT values of 100 or above, 50 for GIPRCNT values of 0, and 100 for GIPRCNT values of -100.
As for `O=C(Nc1ccc(Nc2ncccn2)cc1)NC1C=c2ccccc2=CC1` (stereo not given), the growth was 80.5% (inactive). Under `O=C(OCc1nc2nc(Cl)nc(N3CCOCC3)c2[nH]1)n1ccnc1` stands -81% (active); under `CCOC(=O)c1c(O)cc(-c2ccccc2)cc1-c1sc(N(C)Cc2ccccc2)nc1Cl`, 96.8% (inactive). As for `COc1cc2nc(-c3ccc(C(F)(F)F)cc3)cc(OCCCN3CCCCC3)c2cc1OC`, the growth is 30.5% (inactive). Next, `CC1(C)CC[C@]2(C(=O)NCC#CCN3CCOCC3)CC[C@]3(C)C(=CC[C@@H]4[C@@]5(C)Cc6c([nH]c7ccccc67)C(C)(C)[C@@H]5CC[C@]43C)[C@@H]2C1`: 81.6% (inactive); `COc1ccc(CNC(=O)COc2ccc(/C=N/Nc3nc4ccccc4s3)cc2)cc1`: 60.7% (inactive); `Cc1ccc(S(=O)(=O)Nc2ccc(Cl)cc2)cc1`: 82.1% (inactive). Next, `CCCCCCCCOC(=O)c1ccc(O)c(OC)c1`: 50.8% (inactive); `CN1CCN(CCCOc2ccc3ncnc(Nc4ccc(Oc5cccc(C(F)(F)F)c5)c(Cl)c4)c3c2)CC1`: 20.1% (inactive).

As for `CS(=O)(=O)Nc1cc(-c2ccc3ncnc(Nc4ccc5[nH]ncc5c4)c3c2)cnc1Cl`, the growth was 64.1% (inactive).

Regarding `O=C(Nc1ccc2cc3ccc(NC(=O)N4CCCCCC4)cc3nc2c1)N1CCCCCC1`, the growth was -85.4% (active). Next, `C#CC(=O)Nc1cccc(Nc2nc3c(c(NCc4ccccc4)n2)CCCC3)c1`: -91.6% (active); `CC(Oc1ccc(C(=O)NS(=O)(=O)C(C)(C)C)cc1C(F)(F)F)c1ccc(Oc2ccccc2)cn1` (stereo not given): 67.9% (inactive); `O=C(Nc1sc2c(c1C(=O)O)CCCC2)c1cccc(C(F)(F)F)c1`: 85.8% (inactive). Under `O=C(CCN1CCCC1)Nc1ccc2c(Nc3ccccc3)c3ccccc3nc2c1` stands -28.3% (active). Next, `CN1C(=O)N(C)[C@H]2NC(NN)=N[C@H]21`: 93.5% (inactive); `NC(=O)c1cccc(-c2ccccc2N2CCCCC2)c1`: 82.4% (inactive). Take `CS(=O)(=O)c1ccc(-c2cc(-c3nnc(SCC(=O)Nc4ccc(C(=O)/C=C/c5ccc(Cl)cc5)cc4)n3-c3ccccc3)c3ccccc3n2)cc1`: the growth is 72.5% (inactive). Under `CO[C@@H]1[C@H](N(C)C(=O)c2ccccc2)C[C@@H]2O[C@]1(C)n1c3ccccc3c3c4c(c5c6ccccc6n2c5c31)C(=O)NC4=O` stands -35.6% (active). Under `COc1cc(C2CC(c3cccc(Nc4ccncc4)c3)=NN2c2ccccc2)cc(OC)c1OC` (stereo not given) stands 53.3% (inactive); under `O=C(N/N=C/c1ccc(O)c(O)c1)c1sc2ccccc2c1Cl`, 61% (inactive); under `O=C(Nc1ccc(F)cc1)c1c(NC(=O)C(F)(F)F)sc2c1CCCCC2`, -0.296% (active).

Turning to `Cc1n[nH]c(C)c1-c1c(C)n[nH]c1C`, the growth is -0.471% (active).

Take `COc1ccc(NC(=O)c2sc3nc(C)c(C(O)c4ccc(OC)cc4)cc3c2N)cc1` (stereo not given): the growth is 20.6% (inactive). In the case of `CN(C)Cc1c(-c2ccccc2)[nH]c2ccccc12`, the growth was 100% (inactive). In the case of `O=CNc1cc(Cl)cc(Cl)c1`, the growth is 90.1% (inactive).

As to `COc1ccc(Cn2nc(-c3ccccc3)c3c2CCc2cnoc2-3)cc1`, the growth was 70% (inactive). Turning to `N#Cc1c(Nc2ccccc2)nn2cc(-c3nc4ccccc4s3)c(N)nc12`, the growth is 83.4% (inactive). Next, `N#CSCC1CC(O)(c2ccccc2)C(c2ccccc2)C(c2ccc(F)cc2)O1` (stereo not given): 11.2% (inactive); `CC(=O)c1c[nH]c2ccc(-c3ccnc(Nc4ccc(NC(=O)C5CCCC5)c(CN5CCOCC5)c4)n3)cc12`: 2.12% (active). Take `O=C1CCCCCCCCC(O)C(O)CCCC(c2cccs2)O1` (stereo not given): the growth was 75.2% (inactive). Under `COc1ccncc1C#Cc1cncc(C(=O)Nc2ccc(CN3CCN(C)CC3)c(C(F)(F)F)c2)c1` stands 11.7% (inactive). Next, `c1ccc(-c2nnc(Nc3ccc4c(c3)OCCO4)o2)c(NCc2ccncc2)c1`: 30.2% (inactive).

On to `O=C(N/N=C/c1cccnc1)c1ccccc1Nc1cccc(C(F)(F)F)c1`, for which the growth was 76.4% (inactive). Under `COc1cc(C2CC(c3cccc(Nc4ccncc4)c3)=NN2c2cc(Cl)cc(Cl)c2)cc(OC)c1OC` (stereo not given) stands 28.4% (inactive).

Turning to `[2H]C1([2H])NC([2H])([2H])C([2H])([2H])N(c2ccc(Nc3ncc4cc(C(=O)N(C)C)n(C5CCCC5)c4n3)nc2)C1([2H])[2H]`, the growth was 61.2% (inactive).

`CNC(=O)Nc1ccc(-c2nc(N3CCOCC3)nc3c2cnn3C2CCOCC2)cc1`: the growth was -23.5% (active). Next, `CSc1nnc2c(=O)n(C)c(=O)n(C)c2n1`: 88.9% (inactive); `COc1cnccc1-c1nc2ccc3[nH]ncc3c2c2c1CCCC2`: 29.4% (inactive).

Regarding `COc1ccc(-c2nn(Cc3ccccc3)c3c2-c2oncc2CC3)cc1OC`, the growth is 75% (inactive).
